Candida biofilm: kills Candida albicans biofilms. 85,000 tested, 0.14% active. AID 834. C. albicans biofilm + clotrimazole, Alamar Blue. inhibition, % at 6 µM;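 active = inhibition above 20%; inactive = inhibition below 20%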;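 note: preformed 24 hr biofilms exposed to compound for 48 hr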
HePTP inh: inhibitors of human HePTP phosphatase | P35236 | recombinant HePTP phosphatase activity, OD absorbance | inhibition, % at 20 µM | 110,000 tested, 0.64% active | AID 521; in the data active = inhibition above about 50%
FXIa mix inh: inhibitors of human coagulation factor XIa, pooled mixtures; P03951; purified FXIa, fluorogenic substrate; inhibition, % at 5 µM; 62,000 tested, 0.19% active; AID 680;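 note: each value is inhibition by a whole ten-compound pool holding the compound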
FXIIa mix inh: inhibitors of human coagulation factor XIIa, pooled mixtures; AID 684; P00748; purified FXIIa, fluorogenic substrate; 62,000 tested, 0.2% active; inhibition, % at 5 µM
Target sequence (P00748 20-372 limits assumed): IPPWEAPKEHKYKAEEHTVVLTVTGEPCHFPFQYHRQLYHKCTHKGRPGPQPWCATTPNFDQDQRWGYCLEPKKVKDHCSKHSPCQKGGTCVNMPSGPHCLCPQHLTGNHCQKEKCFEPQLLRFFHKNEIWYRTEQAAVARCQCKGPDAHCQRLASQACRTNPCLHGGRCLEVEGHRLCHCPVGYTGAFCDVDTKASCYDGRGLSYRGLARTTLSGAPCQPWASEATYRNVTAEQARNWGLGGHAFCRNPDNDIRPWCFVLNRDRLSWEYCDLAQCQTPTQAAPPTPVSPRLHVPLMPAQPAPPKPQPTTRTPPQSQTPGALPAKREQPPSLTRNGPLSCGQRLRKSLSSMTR
Target sequence (P00748 373-615 limits assumed): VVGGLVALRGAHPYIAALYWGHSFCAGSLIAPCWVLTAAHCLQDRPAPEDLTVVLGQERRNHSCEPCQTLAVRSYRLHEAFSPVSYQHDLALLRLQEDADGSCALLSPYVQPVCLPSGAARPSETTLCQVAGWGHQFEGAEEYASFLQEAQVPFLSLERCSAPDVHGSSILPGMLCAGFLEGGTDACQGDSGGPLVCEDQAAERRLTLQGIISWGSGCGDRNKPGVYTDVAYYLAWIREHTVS
D1 mod: allosterically modulates the human D1 dopamine receptor; HEK293 D1, CRE-luciferase, dopamine EC30 potentiation; actives deviate in either direction; 58,000 tested, 5.9% active; B-score at 10 µM; AID 641;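 active = luminescence count or its row- and column-corrected plate score outside the 99.7% band of the plate's sample wells, on either side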
TNAP act mid DEA: activates human TNAP at intermediate phosphate acceptor concentration; P05186; purified TNAP, CDP-star luminescence, 100 mM DEA, 30 min; stronger effect = higher value; scale: 0 levamisole-inhibited, 1 vehicle-only enzyme; activation factor at 20 µM; 64,000 tested, under 10 active;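 active = activation factor of at least 2 at 20 µM, relative to controls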
Numbers stand for hits. This is one part of a sample in which hits are shown more often than they occur. Cut-off read from the data, not from the text of the source, unless noted: active = inhibition above about 20% (passing the limit was not always enough); inactive = the rest.

`CCOC(=O)N1CCN(C(=O)c2ccc(C#Cc3ccccc3)cc2)CC1` gave HePTP inh inactive.
CN1CCN(CCCNc2c([N+](=O)[O-])c(=O)sc3ccccc23)CC1 was read as HePTP inh inactive.
For COc1ccc(-n2nc3ccc(NC(=O)/C=C\c4ccccc4)cc3n2)cc1 the results were HePTP inh 102.1.
`COC1=CC(CC(=O)c2ccc(OC)cc2)C(C(=O)c2ccccc2Cl)C=C1OC` (stereo unspecified) gave HePTP inh 95.
Cn1c(NCc2ccccc2)nc2c1c(=O)n(Cc1ccc(Br)cc1)c(=O)n2C was read as Candida biofilm inactive, HePTP inh inactive and TNAP act mid DEA inactive.
For CC1(C)Cc2c(sc3ncn4nc(-c5ccco5)nc4c23)CO1 the results were Candida biofilm inactive, HePTP inh inactive, FXIa mix inh inactive, FXIIa mix inh inactive, D1 mod 5.93 and TNAP act mid DEA inactive.
Cc1ccc(C(O)c2nc3ccccc3n2C(C)C)cc1 (stereo unspecified) was read as Candida biofilm inactive, HePTP inh inactive, FXIa mix inh inactive, FXIIa mix inh inactive and TNAP act mid DEA inactive.
Oc1cccc(-c2nc3ccccc3s2)c1 was read as Candida biofilm inactive, HePTP inh inactive, FXIa mix inh inactive, FXIIa mix inh inactive, D1 mod -8.7 and TNAP act mid DEA inactive.
For COc1cc(/C=C2\C(=O)NC(=O)N(c3ccc(F)cc3)C2=O)ccc1OCC(=O)O the results were HePTP inh inactive.
Screening Cc1ccc(S(=O)(=O)N2CCN(S(C)(=O)=O)C2C(C)C)cc1 (stereo unspecified) returned HePTP inh 96.
COc1ccc(-c2cn3c4c(sc3n2)CCCC4)cc1 was read as Candida biofilm inactive, HePTP inh inactive, FXIa mix inh inactive, FXIIa mix inh inactive, D1 mod -5 and TNAP act mid DEA inactive.
CC(=O)NC(=O)c1ccccc1OCC(=O)c1ccc(Br)cc1 was read as HePTP inh 55.
Screening COc1ccc(Cl)cc1NC(=O)c1c(O)c2ccccc2n(CC(C)C)c1=O returned HePTP inh inactive.
NC(=O)c1ccccc1NC(=O)CN1CCOCC1 was read as Candida biofilm inactive, HePTP inh inactive, FXIa mix inh 20.3, FXIIa mix inh inactive, D1 mod inactive and TNAP act mid DEA inactive.
`CCN(CC)c1ccc(C(=O)Nc2ccc(F)c(Cl)c2)cc1` gave HePTP inh inactive.
Screening C(=Nc1ccc2c(c1)ncn2-c1ccccc1)c1c[nH]c2ccccc12 returned HePTP inh inactive.
Cc1ccnc(NC(=O)Nc2cccc(F)c2)c1 was read as Candida biofilm inactive, HePTP inh inactive, FXIa mix inh inactive, FXIIa mix inh inactive, D1 mod -5.33 and TNAP act mid DEA inactive.
For CCC(CC)C(=O)Nc1cc(NC(=O)C(CC)CC)cc(C(=O)O)c1 the results were Candida biofilm inactive, HePTP inh inactive, FXIa mix inh inactive, FXIIa mix inh inactive, D1 mod inactive and TNAP act mid DEA inactive.
O=c1[nH]c2ccc(Cl)cc2c(=O)n1Cc1ccco1 was read as Candida biofilm inactive, HePTP inh inactive, FXIa mix inh inactive, FXIIa mix inh inactive and TNAP act mid DEA inactive.
`Cc1ccc(C(=O)c2coc3ccc(O)c(CN4CCN(C)CC4)c23)cc1` gave Candida biofilm inactive, HePTP inh inactive, FXIa mix inh inactive, FXIIa mix inh inactive, D1 mod -3.1 and TNAP act mid DEA inactive.
`CCCn1c2ccccc2c2nnc(SC(CC)C(=O)Nc3cc(C)on3)nc21` (stereo unspecified) gave Candida biofilm inactive.
`c1ccc(Cc2nnc3sc(-c4ccc5c(c4)OCO5)nn23)cc1` gave HePTP inh inactive, FXIa mix inh inactive, FXIIa mix inh inactive, D1 mod 6.2 and TNAP act mid DEA inactive.
For Cc1cc2nc(-c3cccnc3SCC(=O)NCc3ccco3)[nH]c2cc1C the results were Candida biofilm inactive, HePTP inh inactive, FXIa mix inh inactive, FXIIa mix inh inactive, D1 mod -3.9 and TNAP act mid DEA inactive.
Screening O=C(O)c1ccc2c3c(ncnc13)-c1ccccc1C2=O returned Candida biofilm inactive, HePTP inh inactive, FXIa mix inh inactive, FXIIa mix inh inactive, D1 mod inactive and TNAP act mid DEA inactive.
Screening O=C(COc1ccccc1Cl)NNC(=O)c1ccncc1 returned HePTP inh 101.1.
`CCn1c(-c2ccc(N)cc2)nc2ccccc21` gave Candida biofilm inactive, HePTP inh inactive, FXIa mix inh inactive, FXIIa mix inh inactive, D1 mod inactive and TNAP act mid DEA inactive.
`Clc1ccc(C=NN2CCN(Cc3ccccc3)CC2)cc1Cl` gave HePTP inh inactive.
For COC(=O)CN(C#N)c1nc(NC(C)C)nc(OC)n1 the results were Candida biofilm inactive.

Screening data deposited in PubChem by several laboratories.
